In PubChem BioAssay (NCI):
About 83,000 compounds went through this panel and 20% of them were active in at least one assay; those are over-represented in the sample as a whole.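 Negative percent growth values reflect cell death: -40 means 40% of the cells present at the start died, and -100 means all died.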 Values without a mark were called inactive. Activity calls are given as the source filed them. The calls were made as follows: active = growth percent below 10; inactive = the rest.

Tests used:
Experiment in all cases: NCI-60 one-dose screen, 48 h (100 = growth as untreated, 0 = no growth, -100 = all killed)
Conditions in all cases: 10 µM unless noted
[1] = test system: NCI-H23 lung
[2] = test system: NCI-H226 lung
[3] = test system: NCI-H322M lung
[4] = test system: HOP-62 NSCLC
[5] = test system: NCI-H460 lung
[6] = test system: HOP-92 NSCLC
[7] = test system: NCI-H522 lung
[8] = test system: A549/ATCC NSCLC
[9] = test system: 786-0 renal
[10] = test system: COLO 205 colon

Compound | growth [1] | growth [2] | growth [3] | growth [4] | growth [5] | growth [6] | growth [7] | growth [8] | growth [9] | growth [10]
COc1ccccc1N1CCN(C2=C(Cl)C(=O)c3ncccc3C2=O)CC1 | 56.3% | 91% | 92.4% | 93.4% | 75% | 135% | 9.14% (active) | 112% | 107% | 106%
CN1CCN(Cc2ccc(NC(=O)c3cncc(C#Cc4cnc5ccc(O[C@@H]6CCOC6)nn45)c3)cc2C(F)(F)F)CC1 | -65.2% (active) | -60.7% (active) | -49.3% (active) | -79.1% (active) | -83.3% (active) | -39.6% (active) | -72% (active) | -76.8% (active) | -87.9% (active) | -77.4% (active)
O=C1[C@@H]2Cc3c([nH]c4ccccc34)[C@H](c3ccc(Br)cc3)N2C(=O)CN1C1CCN(Cc2c(Cl)cccc2Cl)CC1 | 91.7% | 85.8% | 95.1% | 91.9% | 97.5% | 94.1% | 91.7% | 93% | 99.8% | 105%
CCS(=O)(=O)Nc1ccc(C(=O)CC2(O)C(=O)Nc3ccccc32)cc1 (stereo not given) | 92.5% | 91.5% | 98.4% | 94.6% | 105% | 38.2% | 105% | 107% | 108% | 93.8%
C1=CC(c2nn3c(-c4ccccc4)nnc3s2)=Cc2ccccc2O1 | 75.8% | 31.7% | 96.3% | 105% | 87.2% | 55.9% | 83.8% | 89.7% | 91.8% | 90.2%
NNc1nnc2nc(Nc3ccccc3)nc(Nc3ccc(S(N)(=O)=O)cc3)n12 | 102% | 105% | 102% | 111% | 101% | 119% | 101% | 105% | 110% | 105%
C(=N\Nc1nc(N/N=C/c2ccc3c(c2)OCO3)nc(N2CCCCC2)n1)/c1ccc2c(c1)OCO2 | 101% | 101% | 98.5% | 123% | 90.6% | 96% | 91.9% | 91.4% | 86.6% | 85.9%
O=C1[C@H]2Cc3c([nH]c4ccccc34)[C@H](c3ccc(Cl)cc3)N2C(=O)CN1C1CCN(CC2CCCCC2)CC1 | 75.8% | 88.2% | 93.6% | 79.7% | 35.5% | 70.5% | 71.5% | 64.4% | 75% | 51.4%
CS(=O)(=O)c1nccc(-c2c(-c3cccc(OCc4ccc(Cl)c(C(F)(F)F)c4)c3)nc3sccn23)n1 | 39.4% | 23.6% | 86.1% | 32% | 55.6% | 73.9% | 80.1% | 106% | 106% | 105%
CN(C)CCCOc1ccc(C(=C(c2ccccc2)C2CCCC2)c2ccc(OCCCN(C)C)cc2)cc1 | -78.8% (active) | -67.5% (active) | -97% (active) | -72.6% (active) | -62.6% (active) | -76.3% (active) | -89.8% (active) | -79.2% (active) | -80.4% (active) | -76.2% (active)
COc1cccc(N2CCN(C3=C(Cl)C(=O)c4ncccc4C3=O)CC2)c1 | 60.3% | 94.7% | 95.4% | 83.5% | 63% | 135% | 42.6% | 97.2% | 114% | 91.9%
Nc1nc(=O)n([C@H]2C[C@H](O)[C@@H](CO)O2)cc1C=O | 112% | 111% | 110% | 95.6% | 103% | 57.7% | 102% | 103% | 102% | 14.5%
N#C/C(=C\c1cccc2c1OCO2)C(=O)Nc1sc2c(c1C#N)CCCC2 | 102% | 95.8% | 89.1% | 96.8% | 110% | 101% | 94.2% | 104% | 99.6% | 119%
O=C(CCCCCCNC(=O)C(O)(O)C(F)(F)F)Nc1ccc(Br)cc1 | 10.9% | 37.2% | 27.1% | -9.13% (active) | 12.5% | -5.9% (active) | -36.6% (active) | 7.9% (active) | 25.4% | -60.8% (active)
C#C[C@]1(O)CC[C@H]2[C@@H]3CC=C4c5sc(N(C)c6ccccc6)nc5CC[C@]4(C)[C@H]3CC[C@@]21C | 86.6% | 96.4% | 103% | 101% | 61.9% | 139% | 87.2% | 69% | 57.1% | 66.8%
CN(C)c1cccc2c(S(=O)(=O)Nc3cccc(-c4csc(NC(=O)CCCCCN5CCN(CCO)CC5)n4)c3)cccc12 | 81.3% | 91.2% | 88.2% | 84.9% | 82.6% | 37.5% | 84.4% | 74.9% | 77.5% | 81.1%
CN1CCN(Cc2ccc(NC(=O)c3cncc(C#Cc4cnc(N)nc4)c3)cc2C(F)(F)F)CC1 | 26.5% | 12.8% | 34.3% | 19.3% | 12.9% | -28.8% (active) | 36.5% | 38% | 40% | 13.2%
CN1CCN(Cc2ccc(NC(=O)c3cncc(C#Cc4cnc5ccc(NCCO)nn45)c3)cc2C(F)(F)F)CC1 | -40.2% (active) | -14% (active) | -15% (active) | -41.5% (active) | -78% (active) | -27.1% (active) | -75.8% (active) | 1.34% (active) | -17.9% (active) | -82.3% (active)
O=S(=O)(Oc1ccc(-c2cn3ccoc3n2)cc1)c1cccc(C(F)(F)F)c1 | 98% | 93.5% | 102% | 104% | 104% | 91.7% | 90.3% | 99.6% | 99.9% | 115%
COc1ccc(C(C)=C(c2ccc(OCCN3CCCCCC3)cc2)c2ccc(OCCN3CCCCCC3)cc2)cc1 | -40.3% (active) | -46.1% (active) | -11.7% (active) | -52.4% (active) | -57.2% (active) | -8.87% (active) | -52% (active) | -35.9% (active) | -93.9% (active) | -60.8% (active)
O=C1Nc2ccccc2/C1=N\c1nnc(-c2ccccc2)o1 | 91.8% | 88.7% | 86.8% | 82.6% | 99.2% | 72.2% | 88.4% | 103% | 108% | 107%
O=c1c2cc(-c3ccc(F)cc3F)ccc2n(Nc2ccccc2)c(=O)n1-c1cccc(C(F)(F)F)c1 | 2.36% (active) | 14.7% | 7.15% (active) | 10.9% | 9.35% (active) | -33.3% (active) | -5.32% (active) | 10.5% | 48.2% | 74.1%
O=S(=O)(Oc1ccc(-c2cn3ccoc3n2)cc1)C1CCCCC1 | 102% | 86.7% | 101% | 105% | 100% | 99.9% | 87.9% | 99.4% | 100% | 103%
CCCCCC[n+]1ccc(SCC(=O)n2ccc3ccccc32)c2ccccc21 | 63.8% | 79.5% | 94% | 90.2% | 99.5% | 81.2% | 73.5% | 101% | 102% | 99.4%
C#C[C@]1(O)CC[C@H]2[C@@H]3CC=C4c5sc(Nc6cc(C)cc(C)c6)nc5CC[C@]4(C)[C@H]3CC[C@@]21C | 14.8% | 38.6% | 40.9% | 20.5% | 12.2% | 31.4% | 42.7% | 21.1% | -31.2% (active) | -13.3% (active)
COc1ccc(/C=N\NC(=O)c2cnn(CC(O)c3ccccc3)c2N)cc1OCc1ccc(Cl)cc1 (stereo not given) | 74.7% | 90.7% | 85% | 84.1% | 44.3% | 86% | 92.7% | 62.9% | 96.2% | 72.8%
